Screens deposited in PubChem BioAssay by National Center for Advancing Translational Sciences (NCATS).
In the library only some 2.1% were active in any assay of this set; here they are far more common.
Abeta rescue = A-beta toxicity reversal in yeast. yeast expressing A-beta42, growth rescue, OD600, 48 h; response scale: 0% DMSO, 100% iron-clioquinol control. AID 1347071. actives 0.063% (n = 410,000). Potency, µM (top dose mostly 46.1 µM), usual class: activators; note: nearly all actives have a fitted effect of over 55% in size
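Growth rescue measured by 600 nm absorbance after 48 h yeast culture at 30 C with compound. Values normalized between DMSO and an equimolar ferric chloride plus clioquinol control.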
FUS yeast rescue = rescues growth of FUS-expressing yeast | actives 0.24% (n = 390,000) | AID 1347120 | S. cerevisiae FUS-expressing, growth rescue, OD600, 24 h | Potency, µM (top dose mostly 76.6 µM), most hits filed as activators;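 note: plate controls were DMSO vehicle for no effect and reference control for full effect; nearly all actives have a fitted effect of over 55% in size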
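Read-out: OD at 600 nm after 24hr at 30C, reporting rescue of FUS-induced yeast toxicity. Cells at OD 0.005 in galactose (2%) minimal medium; compounds tested in a dilution series; CP55940 titration from 92uM final as control.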
TDP43 rescue = inhibitors of TDP-43 toxicity in yeast | actives 1.8% (n = 410,000) | Potency, µM (doses to about 46.1 µM), inactives show at the top dose growth rescue (activation), most hits filed as activators | TDP-43 expressing yeast growth rescue, BacTiter-Glo, 24 h; note: % of control where 0% means no effect; nearly all actives have a fitted effect of over 50% in size
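In this qHTS, compounds that restore growth of yeast expressing TDP-43 appear as activators. Cells (OD600=0.02, galactose medium, raffinose-pregrown) are incubated with compound 24 hr at 30 deg C and growth is quantified by BacTiter-Glo.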
aSyn rescue = alpha-synuclein toxicity inhibition in yeast | Yeast expressing alpha-synuclein, growth rescue, BacTiter-Glo, 24 h | Potency, µM (doses to about 46.1 µM), inactives show at the top dose growth rescue (activation), actives largely listed as activators | actives 0.14% (n = 370,000) | AID 652106; note: % of control where 0% means no effect; nearly all actives have a fitted effect of over 65% in size
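Readout is rescue of growth in alpha-synuclein-expressing yeast, so inhibitors of toxicity appear as activators. Growth after 24 hr at 30 deg C in galactose medium is quantified by luminescence.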
Numbers without * were called inactive; i = inactive; ? = inconclusive; . = no result shown; [ ] = another dose, or the depositor's remark. Calls come from the whole dose curve; as a rule, active = well fitted curve in the direction sought with a large enough effect; inconclusive = small, poorly fitted or top-dose-only effect, or another doubt; inactive = no such curve, though single readings can be large; an effect the other way counts as inactive or inconclusive. Potency is the fitted concentration of half-maximal effect.

SMILES	Abeta rescue	FUS yeast rescue	TDP43 rescue	aSyn rescue
O=C(Nc1nc(-c2ccccc2)c(-c2ccccc2)o1)c1ccc(F)cc1	11.2µM*	i	?	?
COC(=O)[C@]12C[C@H](CC(=O)NCC34CC5CC(CC(C5)C3)C4)C(=O)N(Cc3cccc4ccccc34)C1=C[C@H](C(C)(C)C)O[C@@H]2C	.	i	.	.
Cc1nc(-c2ccc(F)cc2)sc1CCNC(=O)c1ccccc1C(F)(F)F	i	i	12.6µM*	.
Cc1ccccc1Nc1nc(N)nc(CSc2ccc(F)cc2)n1	i	i	25.1µM*	2.4%
CN(C)c1ccnc2sc(C(N)=O)c(N)c12	i	i	1.8%	22.0%
Cc1ccc(C(C)C)c(OCC(=O)Nc2cccc(NC(=O)c3ccco3)c2)c1	i	i	20µM*	.
CC(C)C(=O)N1CC[C@H]2[C@H](CCCN2Cc2cc(F)cc(F)c2)C1	.	i	.	.
COc1ccc(C(=O)NCCc2sc(-c3cccc(F)c3)nc2C)cc1	i	?	22.4µM*	.
Cc1cccc(Sc2ccc([N+](=O)[O-])cn2)c1	i	i	11.2µM*	1.3%
CCCN(CCC)C(=O)COc1cc(=O)n(CC)c2ccccc12	i	i	8.1%	0.9%
CCCc1ccc(-c2csc(NC(=O)C3=COCCO3)n2)cc1	i	i	15.8µM*	-4.9%
O=C1NC2(CCCCCC2)N=C1c1ccc(F)cc1	i	i	15.8µM*	-8.1%
Cc1cc(N2CCN(c3cccc(C)c3C)CC2)n2cnnc2n1	i	i	22.4µM*	.
Cc1nc(-c2ccc(F)cc2)sc1CCNC(=O)Cc1ccc(F)cc1	i	i	?	.
COc1ccccc1C1CCN(C(=O)c2cccs2)CC1	i	i	12.6µM*	-2.7%
CN(C(=O)C1Cc2c(-c3ccc(Cl)cc3)ccnc2O1)c1ccccc1 (stereo not given)	i	i	22.4µM*	-2.0%
CC(C)NS(=O)(=O)c1ccc2[nH]c3nc(SCC(=O)Nc4ccc(F)c(F)c4)nnc3c2c1	.	.	.	-11.6%
COc1ccccc1N1CCN(C(=O)Cn2c(=O)nc(-c3ccccc3)c3cc(Cl)ccc32)CC1	i	i	17.1%	.
CC1CC(=O)c2c(cc3c(-c4c(O)cc(O)c5c(O)c6c(cc45)OC(C)CC6=O)c(O)cc(O)c3c2O)O1 (stereo not given)	i	i	35.5µM*	-21.1%
COc1ccc(-n2cnc3cc(C(=O)NC4CCCCCC4)ccc32)cc1	i	i	35.5µM*	.
COc1ccc(NC(=O)Nc2ccc(OCc3ccccc3)cc2)cn1	i	i	2.6%	-5.5%
COc1ccc(-c2cc(-c3ccccc3O)[nH]n2)cc1OC	i	i	12.6µM*	11.3%
C#CCOCCOCCOCCNc1nc(N2CCN(C(=O)CCCCCCCCCCNC(=O)Cn3cc(C[C@@H](C)O)nn3)CC2)nc(N2CCN(C(=O)CCCCCCCCCCNC(=O)[C@H](CCCN=C(N)N)n3cc(C[C@@H](C)CC)nn3)CC2)n1	i	11.2µM*	-9.7%	-58.4%
CC(C)(C)NC(=O)C[n+]1ccc(C(N)=O)cc1	i	i	1.1%	35.5µM*
CCCOc1ccc(-c2nnc(-c3ccco3)o2)cc1	i	i	?	-1.6%
SMILES	Abeta rescue	FUS yeast rescue	TDP43 rescue	aSyn rescue
COc1ccc(C(=O)c2coc3ccc(OC(C)=O)cc23)cc1	i	i	12.6µM*	-13.2%
CC[n+]1cccc(Br)c1	.	.	.	-5.4%
O=C(c1cccs1)n1cc(C(=S)N2CCOCC2)c2ccccc21	i	i	20µM*	.
COc1ccc(S(=O)(=O)n2oc(=O)cc2-c2ccccc2)cc1OC	i	i	14.1µM*	?
CC(C)C[C@H](NC(=O)c1nc[nH]c1C(=O)NC1CCN(C(=O)OC(C)(C)C)CC1)C(=O)OCc1ccccc1	i	?	8.1%	-0.3%
CN1OC[C@@H]2CN(C(=S)NCCc3ccccc3)[C@H](c3ccccc3Br)C[C@@H]21	i	i	12.6µM*	0.3%
Cc1cc(C)c(S(=O)(=O)NC2CC3CCC2C3)c(C)c1 (stereo not given)	i	i	12.6µM*	-13.0%
O=[N+]([O-])c1cc(C(F)(F)F)ccc1NCCc1c[nH]c2ccccc12	i	i	22.4µM*	4.1%
CC(=O)NCCNc1nc2cc(-c3ccccc3CO)sc2c(=O)n1C	i	i	35.5µM*	?
S=C1NC2(CCCCCC2)N=C1c1ccccc1	5.01µM*	i	?	7.3%
COc1ccc(NC(=O)CCc2nc3cccnc3n2Cc2cccs2)c(OC)c1	i	i	24.2%	.
C=CCN1C(=O)[C@@H](CC(=O)N2CCCCC2)[C@]2(C(=O)OC)CCCCC=C12	.	i	.	.
C/C(=N\O)c1ccc2c3ccccc3n(C)c2c1	i	i	8.6%	-1.3%
C(=N\Nc1nc(-c2cccnc2)nc2ccccc12)/c1ccccc1	i	i	12.5%	-7.2%
COc1ccc(S(=O)(=O)Cc2ccc(C(=O)N3CCN(c4cc(C)ccc4C)CC3)o2)cc1	i	?	?	0.1%
C=CCN1C(=O)[C@@H](CC(=O)N2CCN(C(=O)OCC)CC2)[C@]2(C(=O)OC)CCCCC=C12	.	i	.	.
CNc1ccc(C=O)cc1I	.	.	.	2.0%
CC(C)=CCC/C(C)=C/CNCC(=O)N1c2ccccc2[C@]2(c3ccccc3)C[C@@H]3C(=O)N(C/C=C(\C)CCC=C(C)C)CC(=O)N3[C@H]12	.	12.6µM*	.	.
Cc1cc[n+](CC#N)cc1	.	.	.	-5.6%
O=C(N/N=C/c1cc(Br)cc(Cl)c1O)c1ccc2c(c1)OCO2	i	i	6.31µM*	5.62µM*
N#Cc1ccccc1COC(=O)CCC(=O)c1cccs1	i	i	21.8%	-6.4%[1.84 µM]
Cc1occc1C(=O)N/N=C/c1ccc(-c2ccccc2)cc1	i	i	-37.3%	-33.5%
O=S(=O)(N=C(NS(=O)(=O)c1ccc(Cl)cc1)c1ccccc1)c1ccc(Cl)cc1	i	i	11.2µM*	-1.6%
CC1=C(c2ccc(C)c(C)c2)S(=O)(=O)N=C1N1CCC(C(=O)N2CCC(C)CC2)CC1	i	i	2.7%	.
O=[N+]([O-])c1ccc(/C=N/Nc2nc(-c3ccccc3)c3cc(Br)ccc3n2)o1	i	i	11.2µM*	-7.2%
SMILES	Abeta rescue	FUS yeast rescue	TDP43 rescue	aSyn rescue
Nc1nc(=S)[nH]c2n[nH]nc12	.	.	.	-6.2%
COc1ccc(C(CC(=O)Nc2ccc(OC)c(OC)c2)N2Cc3ccccc3C2=O)cc1 (stereo not given)	i	i	17.4%	.
CC(=O)N1CCN(C2=NC(=O)C(=C3CCCCC3)S2)CC1	i	i	-15.7%	-6.5%
CCn1ncc(Cl)c1C(=O)NC(=S)Nc1ccccc1Br	i	i	5.62µM*	-26.2%
COc1cc(OC)cc(C(=O)Nc2cccc(-c3cn4ccsc4n3)c2)c1	i	?	22.4µM*	.
Cc1ccc(S(=O)(=O)N2CCN(C(=O)CCOc3cc(C)ccc3C)CC2)cc1	i	i	35.5µM*	9.5%
O=C(CSc1ccc(Cl)cc1)N/N=C/c1ccc([N+](=O)[O-])o1	i	i	12.6µM*	1.4%
O=C(NCc1ccccc1)C1CCN(c2nc(-c3ccc(Br)cc3)cs2)CC1	.	i	.	.
CN1C(=O)c2cc(NS(=O)(=O)c3cccc(F)c3)ccc2OC[C@@H]2O[C@H](CC(=O)O)CC[C@H]21	.	i	.	.
CN(C(=O)[C@@H](C1CC1)[C@@H](O)c1ccc(Cl)cc1)c1ccccc1	.	i	.	.
